From PubChem BioAssay (NCI)
The panel holds about 83,000 compounds, 20% with a hit somewhere; the sample as a whole holds those more often.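 The test compound was applied at a single concentration to cells in 96-well plates for 48 hours, and percent growth was recorded.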 Active and inactive are the calls of the source. How the source made its calls: active means growth percent below 10; inactive means the rest.

Legend:
Assay in all cases: NCI-60 one-dose screen, 48 h (100 = growth as untreated, 0 = no growth, -100 = all killed)
Conditions in all cases: 10 µM unless noted
DU-145 prostate = tested on: DU-145 prostate
K-562 leukemia = tested on: K-562 leukemia
MALME-3M melanoma = tested on: MALME-3M melanoma
MDA-MB-231 breast = tested on: MDA-MB-231 breast
RXF 393 renal = tested on: RXF 393 renal
SF-268 CNS = tested on: SF-268 CNS
SF-295 CNS = tested on: SF-295 CNS
SF-539 CNS = tested on: SF-539 CNS
UACC-257 melanoma = tested on: UACC-257 melanoma
M14 melanoma = tested on: M14 melanoma
HT29 colon = tested on: HT29 colon
SNB-75 CNS = tested on: SNB-75 CNS
SNB-19 CNS = tested on: SNB-19 CNS
PC-3 prostate = tested on: PC-3 prostate
SK-MEL-5 melanoma = tested on: SK-MEL-5 melanoma
UACC-62 melanoma = tested on: UACC-62 melanoma
LOX IMVI melanoma = tested on: LOX IMVI melanoma
SK-MEL-28 melanoma = tested on: SK-MEL-28 melanoma
HCT-15 colon = tested on: HCT-15 colon
U251 CNS = tested on: U251 CNS

Measured: growth

CC(=O)OC1/C=C\CC/C=C\C1 (stereo unspecified)
inactive: DU-145 prostate 113% | K-562 leukemia 110% | MALME-3M melanoma 108% | MDA-MB-231 breast 111% | RXF 393 renal 110% | SF-268 CNS 107% | SF-295 CNS 97.3% | SF-539 CNS 93.1% | UACC-257 melanoma 108% | M14 melanoma 104% | HT29 colon 109% | SNB-75 CNS 82.6% | SNB-19 CNS 100% | PC-3 prostate 96.4% | SK-MEL-5 melanoma 98.8% | UACC-62 melanoma 101% | LOX IMVI melanoma 106% | SK-MEL-28 melanoma 111%

COc1cc2cn3c4ccc(O)cc4[nH]c(=O)c3c2cc1OC
active: DU-145 prostate 3.02% | K-562 leukemia 3.94% | MALME-3M melanoma 1.16% | SF-295 CNS -11% | SF-539 CNS 5.31% | UACC-257 melanoma -10.1% | M14 melanoma 3.61% | HT29 colon -70.2% | SK-MEL-5 melanoma -90.7% | UACC-62 melanoma -9.19% | LOX IMVI melanoma 0.607%
inactive: MDA-MB-231 breast 30.9% | RXF 393 renal 26.8% | SF-268 CNS 18.1% | HCT-15 colon 23.3% | SNB-19 CNS 30.9% | U251 CNS 12% | PC-3 prostate 66.4% | SK-MEL-28 melanoma 11.5%

O=C1C(=O)c2ccccc2C(O)=C1CCCc1ccc(Oc2ccccc2)cc1
inactive: DU-145 prostate 85.4% | K-562 leukemia 34% | MALME-3M melanoma 54.7% | MDA-MB-231 breast 89.1% | RXF 393 renal 92.9% | SF-268 CNS 47.2% | SF-295 CNS 92.9% | SF-539 CNS 68.6% | UACC-257 melanoma 51.5% | M14 melanoma 41.3% | HT29 colon 113% | SNB-75 CNS 71.2% | SNB-19 CNS 62% | U251 CNS 36.1% | PC-3 prostate 37.5% | SK-MEL-5 melanoma 55.1% | UACC-62 melanoma 36.5% | LOX IMVI melanoma 38.9% | SK-MEL-28 melanoma 74.8%

Nc1nc(-c2cccc(Br)c2)cc(-c2cc3ccccc3oc2=O)n1
inactive: DU-145 prostate 111% | K-562 leukemia 104% | MALME-3M melanoma 123% | MDA-MB-231 breast 104% | RXF 393 renal 110% | SF-268 CNS 100% | SF-295 CNS 131% | SF-539 CNS 110% | UACC-257 melanoma 106% | M14 melanoma 103% | HT29 colon 117% | SNB-19 CNS 109% | U251 CNS 106% | PC-3 prostate 122% | SK-MEL-5 melanoma 89.7% | UACC-62 melanoma 101% | LOX IMVI melanoma 95.8% | SK-MEL-28 melanoma 126%

CCCC[N+](C)(N)CCCC
inactive: DU-145 prostate 111% | K-562 leukemia 103% | MALME-3M melanoma 107% | MDA-MB-231 breast 108% | RXF 393 renal 115% | SF-268 CNS 112% | SF-295 CNS 94.5% | SF-539 CNS 101% | UACC-257 melanoma 106% | M14 melanoma 100% | HT29 colon 101% | SNB-75 CNS 93.3% | SNB-19 CNS 104% | U251 CNS 106% | PC-3 prostate 90.5% | SK-MEL-5 melanoma 108% | UACC-62 melanoma 105% | LOX IMVI melanoma 87.3% | SK-MEL-28 melanoma 109%

O=C1Nc2c(c(=O)n(-c3ccccc3)c3ccccc23)C(c2ccc(Cl)cc2)N1 (stereo unspecified)
inactive: DU-145 prostate 86.7% | K-562 leukemia 93.7% | MALME-3M melanoma 121% | MDA-MB-231 breast 89.1% | RXF 393 renal 103% | SF-268 CNS 70.9% | SF-295 CNS 65.3% | SF-539 CNS 77% | UACC-257 melanoma 118% | M14 melanoma 95.2% | HCT-15 colon 90.4% | HT29 colon 106% | SNB-19 CNS 60.4% | U251 CNS 85.9% | PC-3 prostate 105% | SK-MEL-5 melanoma 80.4% | UACC-62 melanoma 62.8% | LOX IMVI melanoma 36.4% | SK-MEL-28 melanoma 90.9%

Cc1sc(NC(=O)c2ccc(C(C)(C)C)cc2)c(C(=O)O)c1C
inactive: DU-145 prostate 61.6% | K-562 leukemia 38.1% | MALME-3M melanoma 111% | MDA-MB-231 breast 105% | RXF 393 renal 114% | SF-268 CNS 88.1% | SF-295 CNS 35.7% | SF-539 CNS 65.8% | UACC-257 melanoma 101% | M14 melanoma 107% | HT29 colon 82% | SNB-75 CNS 85.5% | SNB-19 CNS 51% | PC-3 prostate 53.7% | SK-MEL-5 melanoma 73.3% | UACC-62 melanoma 98.4% | LOX IMVI melanoma 68.9% | SK-MEL-28 melanoma 110%

CC[N+](C)(C)N
inactive: DU-145 prostate 118% | K-562 leukemia 103% | MALME-3M melanoma 112% | MDA-MB-231 breast 106% | RXF 393 renal 94.3% | SF-268 CNS 110% | SF-295 CNS 104% | SF-539 CNS 109% | UACC-257 melanoma 110% | M14 melanoma 107% | HT29 colon 102% | SNB-75 CNS 80.5% | SNB-19 CNS 95.5% | U251 CNS 101% | PC-3 prostate 100% | SK-MEL-5 melanoma 95.4% | UACC-62 melanoma 105% | LOX IMVI melanoma 90.9% | SK-MEL-28 melanoma 94.9%

O=C(O)CC1Cc2ccccc2C1C(=O)O (stereo unspecified)
inactive: DU-145 prostate 106% | K-562 leukemia 91.5% | MALME-3M melanoma 103% | MDA-MB-231 breast 105% | RXF 393 renal 105% | SF-268 CNS 100% | SF-295 CNS 100% | SF-539 CNS 99.1% | UACC-257 melanoma 107% | M14 melanoma 95.9% | HCT-15 colon 101% | HT29 colon 106% | SNB-19 CNS 95% | PC-3 prostate 94.5% | SK-MEL-5 melanoma 103% | UACC-62 melanoma 97.3% | LOX IMVI melanoma 91.7% | SK-MEL-28 melanoma 109%

C/C=C(/C)C(=O)OC1C=C(CO)C(=O)C(OC(=O)C2(C)OC2C)C1C(C)C (stereo unspecified)
inactive: SF-268 CNS 13.3% | SNB-75 CNS 23.6% | SNB-19 CNS 12.1%
active: DU-145 prostate 6.72% | K-562 leukemia 1.51% | MALME-3M melanoma -77.4% | MDA-MB-231 breast 1.48% | RXF 393 renal -74.3% | SF-295 CNS -20.5% | SF-539 CNS -65.6% | UACC-257 melanoma -9.59% | M14 melanoma -49.2% | HT29 colon -60.3% | PC-3 prostate -7.66% | SK-MEL-5 melanoma -92.8% | UACC-62 melanoma -73.7% | LOX IMVI melanoma -83.8% | SK-MEL-28 melanoma -49%

CCOC(=O)c1cc(C(=O)c2ccc(Br)cc2)n2cc(C)cc(C)c12
inactive: DU-145 prostate 100% | K-562 leukemia 99% | MALME-3M melanoma 96.1% | MDA-MB-231 breast 79.8% | RXF 393 renal 64.2% | SF-268 CNS 97.2% | SF-295 CNS 100% | SF-539 CNS 87.3% | UACC-257 melanoma 87.2% | M14 melanoma 94.2% | HCT-15 colon 95.5% | HT29 colon 82.3% | SNB-19 CNS 87% | PC-3 prostate 84.1% | SK-MEL-5 melanoma 96.2% | UACC-62 melanoma 89.3% | LOX IMVI melanoma 92.3% | SK-MEL-28 melanoma 98.5%

N=C(N)c1ccc(-c2ccc(-c3cc(Cl)cc(Cl)c3)s2)cc1
active: DU-145 prostate -89.8% | K-562 leukemia -55.1% | MALME-3M melanoma -74.4% | MDA-MB-231 breast -78.4% | RXF 393 renal -90.2% | SF-268 CNS -66.1% | SF-295 CNS -87.3% | SF-539 CNS -92.7% | UACC-257 melanoma -44% | M14 melanoma -85.3% | HT29 colon -38% | SNB-75 CNS -90.6% | SNB-19 CNS -73.5% | PC-3 prostate -81.6% | SK-MEL-5 melanoma -93.7% | UACC-62 melanoma -80.4% | LOX IMVI melanoma -78.6% | SK-MEL-28 melanoma -86.4%

Nc1ncn([C@@H]2O[C@H](CO)[C@@H](O)C2(F)F)c(=O)n1
inactive: DU-145 prostate 43.5% | K-562 leukemia 65.7% | MALME-3M melanoma 67.9% | MDA-MB-231 breast 80% | RXF 393 renal 45% | SF-268 CNS 65.4% | SF-295 CNS 77.9% | SF-539 CNS 22.3% | UACC-257 melanoma 77.5% | M14 melanoma 15.6% | HCT-15 colon 52.2% | HT29 colon 70.1% | SNB-19 CNS 58.9% | PC-3 prostate 63.6% | SK-MEL-5 melanoma 70.8% | UACC-62 melanoma 47.3% | LOX IMVI melanoma 34.5% | SK-MEL-28 melanoma 78.5%

CC1C(=O)CCCC1=O
inactive: DU-145 prostate 124% | K-562 leukemia 103% | MALME-3M melanoma 98.4% | MDA-MB-231 breast 101% | RXF 393 renal 134% | SF-268 CNS 112% | SF-295 CNS 104% | SF-539 CNS 98.9% | UACC-257 melanoma 108% | M14 melanoma 111% | HT29 colon 94% | SNB-75 CNS 90.9% | SNB-19 CNS 106% | U251 CNS 108% | PC-3 prostate 108% | SK-MEL-5 melanoma 106% | UACC-62 melanoma 103% | LOX IMVI melanoma 106% | SK-MEL-28 melanoma 105%

Cc1ccc(OCCn2ccc(=O)n(CCOc3ccc(Cl)cc3C(=O)c3cc(C)cc(C)c3)c2=O)cc1
inactive: DU-145 prostate 73.3% | K-562 leukemia 13.2% | MALME-3M melanoma 51.9% | MDA-MB-231 breast 46.8% | RXF 393 renal 41.5% | SF-268 CNS 49.7% | SF-295 CNS 51.1% | SF-539 CNS 53.7% | UACC-257 melanoma 64.3% | M14 melanoma 24.7% | HCT-15 colon 27.8% | HT29 colon 18.9% | SNB-19 CNS 57.5% | PC-3 prostate 29.2% | SK-MEL-5 melanoma 49.2% | UACC-62 melanoma 32.7% | LOX IMVI melanoma 47% | SK-MEL-28 melanoma 68.3%

O=C(CCl)c1ccc2c(c1)CCCC2
inactive: DU-145 prostate 110% | K-562 leukemia 72.1% | MALME-3M melanoma 80.8% | MDA-MB-231 breast 103% | RXF 393 renal 99% | SF-268 CNS 104% | SF-295 CNS 70.2% | SF-539 CNS 90.8% | UACC-257 melanoma 98.1% | M14 melanoma 95.5% | HT29 colon 103% | SNB-75 CNS 114% | SNB-19 CNS 108% | U251 CNS 96.5% | PC-3 prostate 95.7% | SK-MEL-5 melanoma 106% | UACC-62 melanoma 98.5% | SK-MEL-28 melanoma 105%

O=Nc1c(-c2c(O)[nH]c3cc(Br)ccc23)[nH]c2ccccc12
active: DU-145 prostate -88.8% | K-562 leukemia -64.1% | MDA-MB-231 breast 9.57% | RXF 393 renal -62.6% | SF-268 CNS -61% | SF-295 CNS -26.2% | SF-539 CNS -44.8% | UACC-257 melanoma -78.8% | HT29 colon 0.864% | SNB-75 CNS -13.3% | PC-3 prostate -2.93% | LOX IMVI melanoma 8.85% | SK-MEL-28 melanoma -100%
inactive: MALME-3M melanoma 61.6% | M14 melanoma 31.1% | SNB-19 CNS 15.1% | UACC-62 melanoma 38.9%
